Assay outcomes: PubChem, several laboratories
CYP2C19 act: increases human CYP2C19 enzyme activity. AID 1025. recombinant CYP2C19, luciferin-H EGE luminescence; hits give high values; 0 = fully inhibited enzyme, 1 = untreated enzyme. P33261. 96,000 tested, under 10 active. activation factor at 5 µM;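 active means activation factor of at least 2 at 5 µM in the primary screen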
CYP2C9 activ: CYP2C9 (human) activation; AID 1024; activation factor at 5 µM; P11712; recombinant CYP2C9, luciferin-H conversion, luminescence; hits give high values; factor 1 = untreated enzyme, 0 = blocked; actives 1.4% (n = 96,000);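 active means activation factor of 2 or more for CYP2C9 at a 5 µM dose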
sEH act: soluble epoxide hydrolase (human) activation; P34913; purified human sEH enzymatic activity, activator screen; activation, % at 2 µM; actives 0.04% (n = 91,000); in the data active means activation above about 37%
Target sequence (P34913 whole entry, looked up): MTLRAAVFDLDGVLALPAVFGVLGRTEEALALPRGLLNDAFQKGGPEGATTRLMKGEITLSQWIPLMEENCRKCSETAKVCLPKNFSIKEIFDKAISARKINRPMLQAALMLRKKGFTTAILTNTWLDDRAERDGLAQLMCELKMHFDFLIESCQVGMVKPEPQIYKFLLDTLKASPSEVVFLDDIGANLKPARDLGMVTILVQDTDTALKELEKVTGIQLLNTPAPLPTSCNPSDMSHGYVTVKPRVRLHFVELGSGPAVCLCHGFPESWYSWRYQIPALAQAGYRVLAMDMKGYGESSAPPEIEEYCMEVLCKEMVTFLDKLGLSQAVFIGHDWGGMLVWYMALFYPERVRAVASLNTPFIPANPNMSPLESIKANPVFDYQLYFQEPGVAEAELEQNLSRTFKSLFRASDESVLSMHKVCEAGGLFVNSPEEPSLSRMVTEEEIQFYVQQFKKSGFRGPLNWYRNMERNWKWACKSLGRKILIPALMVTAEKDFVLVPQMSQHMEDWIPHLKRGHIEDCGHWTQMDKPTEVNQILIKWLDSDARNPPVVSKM
sEH inhibitor: inhibitors of human soluble epoxide hydrolase | P34913 | recombinant human sEH enzymatic activity assay | inhibition, % at 2 µM | actives 0.34% (n = 91,000) | AID 707; in the data active means inhibition above about 80%
CYP2C9 inhib: human CYP2C9 inhibition; inhibition, % at 5 µM; actives 20% (n = 96,000); P11712; CYP2C9 Supersomes, luciferin-H conversion, luminescence;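 active means blocking of liver enzyme CYP2C9 beyond about 50% at 5 µM, limit read from the data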
CYP2C19 inh: human CYP2C19 inhibition. P33261. CYP2C19 Supersomes, luciferin-H EGE luminescence, 30 min. inhibition, % at 5 µM. actives 21% (n = 96,000);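 active means CYP2C19 inhibition above a set limit at 5 µM in the primary screen, cut at about 50% in these data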
A number is an active result; ! = repeats disagree. An excerpt weighted towards active compounds, which were near 27% of everything screened.

For CCOc1ccccc1CNC(=O)C1CCN(C(=O)c2sccc2-n2cccc2)CC1 the results were CYP2C19 act inactive, CYP2C9 activ inactive, sEH act inactive, sEH inhibitor inactive, CYP2C9 inhib inactive and CYP2C19 inh 84.
For CC(=O)N(Cc1ccc2c(c1)OCO2)C1CC(=O)N(CCc2ccccc2)C1=O (stereo unspecified) the results were CYP2C19 act inactive, CYP2C9 activ inactive, sEH act inactive, sEH inhibitor inactive, CYP2C9 inhib 53.3 and CYP2C19 inh 69.6.
COCC(=O)NC(C)c1nc2ccccc2[nH]1 (stereo unspecified) was read as CYP2C19 act inactive, CYP2C9 activ inactive, CYP2C9 inhib inactive and CYP2C19 inh inactive.
`COCCn1c(SCC(N)=O)nnc1-c1c[nH]c2ccccc12` gave CYP2C19 act inactive, CYP2C9 activ inactive, CYP2C9 inhib inactive and CYP2C19 inh inactive.
Cc1cc(Br)cn2ccnc12 was read as CYP2C19 act inactive, CYP2C9 activ inactive, sEH act inactive, sEH inhibitor inactive, CYP2C9 inhib inactive and CYP2C19 inh inactive.
For N#Cc1nc(-c2ccccc2F)oc1N1CCCC1 the results were CYP2C19 act inactive, CYP2C9 activ 2.3, sEH act inactive, sEH inhibitor inactive, CYP2C9 inhib inactive and CYP2C19 inh 50.
`CC(C)P(=O)(Cc1cccc(C#N)c1)C(C)C` gave CYP2C19 act inactive, CYP2C9 activ inactive, sEH act inactive, sEH inhibitor inactive, CYP2C9 inhib inactive and CYP2C19 inh inactive.
Screening C=CCOc1ccc(Oc2cc(C)nc(SC)n2)nn1 returned sEH act inactive and sEH inhibitor inactive.
`CCC(=C(c1ccc(OC)cc1)c1ccc(OC)cc1)c1cn(CC(O)CN2CCN(C)CC2)c2ccccc12` (stereo unspecified) gave CYP2C19 act inactive, CYP2C9 activ inactive, sEH act inactive, sEH inhibitor inactive, CYP2C9 inhib 70.4 and CYP2C19 inh inactive.
`CCOc1ccc(S(=O)(=O)N(CC(N)=O)c2ccc(C)cc2)cc1` gave CYP2C19 act inactive, CYP2C9 activ inactive, sEH act inactive, sEH inhibitor inactive, CYP2C9 inhib inactive and CYP2C19 inh 71.
Screening COc1cc(OC)c(C2=NOC(C(=O)N3CCc4ccccc4C3)C2)cc1Cl (stereo unspecified) returned CYP2C19 act inactive, CYP2C9 activ 2.1, sEH act inactive, sEH inhibitor inactive, CYP2C9 inhib inactive and CYP2C19 inh 59.
CCOc1ccccc1N(CC(=O)Nc1ccccc1C(=O)NCc1ccco1)S(C)(=O)=O was read as CYP2C19 act inactive, CYP2C9 activ inactive, sEH act inactive, sEH inhibitor inactive, CYP2C9 inhib 86 and CYP2C19 inh 86.
`CSc1cccc(NC(=O)/C=C/c2ccccc2)c1` gave CYP2C19 act inactive, CYP2C9 activ inactive, sEH act inactive, sEH inhibitor inactive, CYP2C9 inhib inactive and CYP2C19 inh 55.
Cc1ccc(-n2ncc3c(=O)n(CC#N)cnc32)cc1 was read as CYP2C19 act inactive, CYP2C9 activ inactive, sEH act inactive, sEH inhibitor inactive, CYP2C9 inhib inactive and CYP2C19 inh inactive.
`Cc1ccnc(NC(=O)CCC(=O)N(CC(=O)NCC2CCCO2)Cc2ccc(F)cc2)c1` (stereo unspecified) gave CYP2C19 act inactive, CYP2C9 activ inactive, CYP2C9 inhib inactive and CYP2C19 inh inactive.
`CC(C)CNC(=S)NNC(=O)c1csc2ccccc12` gave CYP2C19 act inactive, CYP2C9 activ inactive, sEH act inactive, sEH inhibitor inactive, CYP2C9 inhib inactive and CYP2C19 inh inactive.
Screening Cn1nc(-c2ccccc2)c(-c2nc(-c3ccccc3Cl)no2)c1Cl returned CYP2C19 act inactive, CYP2C9 activ inactive, sEH act inactive, sEH inhibitor inactive, CYP2C9 inhib inactive and CYP2C19 inh inactive.
Screening N#CC(c1ccc(F)cc1)c1ccc(C(=O)c2ccc(F)cc2)cc1 (stereo unspecified) returned CYP2C19 act inactive, CYP2C9 activ inactive, sEH act inactive, sEH inhibitor inactive, CYP2C9 inhib 77 and CYP2C19 inh inactive.
For CCCCCOc1ccc(CSc2ncn[nH]2)cc1 the results were sEH act inactive and sEH inhibitor inactive.
Screening Cc1sc(-c2ccccn2)nc1OC(=O)c1cccc(Cl)c1Cl returned CYP2C19 act inactive, CYP2C9 activ inactive, sEH act inactive, sEH inhibitor inactive, CYP2C9 inhib 72 and CYP2C19 inh inactive.
